The supplement of paper PMC10981050
Several values for one entry are separate records, joined by “and”; a condition that tells them apart may be missing. Equal values may be shown once. Where a name gives a salt, the structure may show the parent alone.

Experiments:
Assay in all cases: cell viability relative to vehicle control; higher = less cytotoxic
Settings in all cases: 10 µM
[1] = test system: K562
How it was run: (§1)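 Four leukaemia lines, as CRISPR-edited mutant clones and isogenic wild-type clones, were tested against Selleck bioactive, kinase and epigenetic probe libraries after removal of identity-inconsistent compounds. Cells were exposed to a single 10 µM dose for 48 h, and CellTiter-Glo luminescence was then read. Viability was calculated relative to the on-plate vehicle control.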

[2] = test system: MARIMO
How it was run: as §1

[3] = test system: MOLM14
How it was run: as §1

[4] = test system: OCI-AML2
How it was run: as §1

Structure (SMILES) | cell viability ([1]; SRSF2 genotype: SRSF2 P95H/wt) | cell viability ([1]; SRSF2 genotype: SRSF2 wt/wt) | cell viability ([2]; SRSF2 genotype: SRSF2 P95H/wt) | cell viability ([2]; SRSF2 genotype: SRSF2 wt/wt) | cell viability ([3]; SRSF2 genotype: SRSF2 P95H/wt) | cell viability ([3]; SRSF2 genotype: SRSF2 wt/wt) | cell viability ([4]; SRSF2 genotype: P95H/wt) | cell viability ([4]; SRSF2 genotype: wt/wt)
COc1cnc(NS(=O)(=O)c2ccc(N)cc2)nc1 [Sulfameter (Bayrena)] | 98.4% and 101% | 98.9% | 106% | 96% | 105% | 102% | 115% | 99%
O=C(O)COc1nn(Cc2ccccc2)c2ccccc12 [Bendazac] | 103% and 104% | 108% | 106% | 111% | 103% | 106% | 111% | 115%
CC(=NNC(=S)N1CCC1)c1ccccn1 | 20.3% and 23% | 23.7% | 7.26% | 11.4% | 1.22% | 0.64% | 11% | 9.98%
NC(=O)c1cnc2[nH]ccc2c1N[C@@H]1[C@@H]2CC3C[C@H]1C[C@@](O)(C3)C2 | 89.4% and 109% | 98.6% | 70.9% | 71.5% | 13.2% | 9.06% | 15.3% | 19.3%
O=C(Nc1cccc(C(F)(F)F)c1)c1cccc2cc(Oc3cc(CO)ncn3)ccc12 | 80.8% and 91.3% | 87.8% | 101% | 121% | 86.9% | 98.6% | 90.7% | 96.3%
C[C@@H](CN1CC(=O)NC(=O)C1)N1CC(=O)NC(=O)C1 [Dexrazoxane Hydrochloride] | 99.3% and 102% | 97.5% | 92.4% | 96.4% | 70.5% | 78% | 75.2% | 76.2%
C/C1=C\CC[C@]23O[C@H]2[C@@H](OC3=O)c2c(C)coc2C1 [Linderane] | 109% and 104% | 112% | 104% | 99.6% | 117% | 108% | 103% | 101%
C[C@@H]1O[C@@H](O[C@@H]2[C@@H](O)[C@H](OCCc3ccc(O)c(O)c3)O[C@H](COC(=O)/C=C/c3ccc(O)c(O)c3)[C@H]2O)[C@H](O)[C@H](O)[C@H]1O [Isoacteoside] | 101% and 104% | 91.6% | 99% | 103% | 94.9% | 101% | 100% | 106%
CCC[C@@H]1C[C@@H](C(=O)N[C@@H]([C@H]2O[C@H](SC)[C@H](O)[C@@H](O)[C@H]2O)[C@H](C)Cl)N(C)C1 [Clindamycin HCl] | 91.2% and 108% | 102% | 94.1% | 99.9% | 96.5% | 108% | 83.9% | 85.3%
CN(C)C(=O)c1ccc(S(=O)(=O)c2ccc(NC(=O)C(C)(O)C(F)(F)F)c(Cl)c2)cc1 (stereo not given) | 75.7% and 74.8% | 74.2% | 60.1% | 58% | 78.4% | 84.5% | 52.9% | 55.2%
C=C(C)C1CCC2(C)CCC(=O)C(C)=C2C1 (stereo not given) | 111% and 105% | 112% | 106% | 100% | 112% | 110% | 102% | 101%
COc1nc(C)cnc1NS(=O)(=O)c1cccnc1-c1ccc(-c2nnco2)cc1 [Zibotentan (ZD4054)] | 98.4% and 103% | 98.4% | 99% | 97.6% | 100% | 97.5% | 102% | 105%
CN[C@H]1C(=O)N[C@@H]2Cc3ccc(cc3)Oc3cc4cc(c3O[C@@H]3O[C@H](C(=O)O)[C@@H](O)[C@H](O)[C@H]3NC(=O)CCCCCCCCC(C)C)Oc3ccc(cc3Cl)[C@@H](O)[C@@H]3NC(=O)[C@H](NC(=O)[C@@H]4NC(=O)[C@@H](NC2=O)c2cc(cc(O)c2Cl)Oc2cc1ccc2O)c1ccc(O)c(c1)-c1c(O[C@H]2O[C@H](CO)[C@@H](O)[C@H](O)[C@@H]2O)cc(O)cc1[C@@H](C(=O)NCCCN(C)C)NC3=O [Dalbavancin] | 97.1% and 89.6% | 94.9% | 95.8% | 103% | 96.6% | 97.9% | 86.5% | 106%
CCn1cc(-c2cccc(C(F)(F)F)c2)c2sc(C(=N)NC3CCS(=O)(=O)CC3)cc2c1=O | 68.1% and 71.5% | 69.9% | 55.8% | 45.3% | 27% | 32.3% | 22.6% | 42.1%
COCCOC(=O)C1=C(C)NC(C)=C(C(=O)OC/C=C/c2ccccc2)C1c1cccc([N+](=O)[O-])c1 (stereo not given) [Cilnidipine] | 87.1% and 86.8% | 81.2% | 88.1% | 98.1% | 78.8% | 81.6% | 78.9% | 74.5%
COc1ccc(-c2cc(=O)c3c(O)cc(OC4OC(CO)C(O)C(O)C4OC4OC(C)C(O)C(O)C4O)cc3o2)cc1O (stereo not given) [Neodiosmin] | 93.3% and 85.3% | 90.1% | 94.6% | 97% | 97.6% | 100% | 89.8% | 94.4%
N#Cc1ccc([C@H]2CCc3cncn32)c(F)c1 | 103% and 100% | 88.2% | 100% | 113% | 99.5% | 101% | 95.9% | 94.6%
CCN(CC)c1ccc2c(-c3ccccc3C(=O)O)c3ccc(=[N+](CC)CC)cc-3oc2c1 [Rhodamine B] | 51.1% and 54.3% | 53% | 51.3% | 59.4% | 48.5% | 61% | 58.7% | 49.6%
COCCCOc1ccnc(C[S+]([O-])c2nc3ccccc3[nH]2)c1C (stereo not given) [Rebeprazole sodium] | 95.2% and 93.6% | 101% | 104% | 106% | 95.6% | 102% | 97.4% | 113%
O=C(Cn1nnc(-c2ccncc2)c1-c1ccccc1)Nc1ccc(-c2ccccc2)cn1 | 58% and 48.3% | 57.6% | 51.6% | 53.3% | 54.6% | 51.1% | 35.9% | 40.8%

Structure (SMILES) | cell viability ([1]; SRSF2 genotype: SRSF2 P95H/wt) | cell viability ([1]; SRSF2 genotype: SRSF2 wt/wt) | cell viability ([2]; SRSF2 genotype: SRSF2 P95H/wt) | cell viability ([2]; SRSF2 genotype: SRSF2 wt/wt) | cell viability ([3]; SRSF2 genotype: SRSF2 P95H/wt) | cell viability ([3]; SRSF2 genotype: SRSF2 wt/wt) | cell viability ([4]; SRSF2 genotype: P95H/wt) | cell viability ([4]; SRSF2 genotype: wt/wt)
N#Cc1ccc(-c2csc(NN=C3CCCC3)n2)cc1 [Remodelin] | 76.6% and 86.8% | 87.6% | 66.9% | 62.1% | 92.3% | 99.4% | 61% | 72.3%
COc1ccnc(C[S+]([O-])c2nc3cc(OC(F)F)ccc3[nH]2)c1OC (stereo not given) [Pantoprazole (Protonix)] | 103% and 104% | 102% | 109% | 103% | 115% | 112% | 113% | 96.5%
CCCc1cc(C)[nH]c(=O)c1CNC(=O)c1cc(-c2ccc(N3CCN(C(C)C)CC3)nc2)cc2c1cnn2C(C)C | 36.5% and 35% | 30.5% | 81.1% | 80% | 49.8% | 60.8% | 4.14% | 31.8%
CC(=O)N1CCN(CCOc2ccc(C3CCN(C4=Nn5c(nnc5C(F)(F)F)CC4)CC3)cc2)CC1 | 68.5% and 73% | 71.5% | 60.6% | 57.4% | 53.5% | 53.2% | 49.8% | 59.7%
COc1cc(C=CC(=O)CC(=O)C=Cc2ccc(O)cc2)ccc1O [Demethoxycurcumin] | 46.9% and 54.2% | 64.6% | 62.9% | 64.4% | 8.11% | 13.7% | 13.5% | 23.6%
N=C(N)NC(=N)N1CCOCC1 [Moroxydine HCl] | 99.7% and 100% | 91.8% | 97.6% | 101% | 95.8% | 99.5% | 98.1% | 93.8%
CCCCCCCCCC[C@H](C(=O)O)[C@]1(C(=O)O)CCC(=O)O1 [Spiculisporic Acid] | 107% and 103% | 103% | 104% | 107% | 98.8% | 110% | 95.5% | 103%
C[C@H]1COC2(CCN(c3nc(=O)c4cc(C(F)(F)F)cc([N+](=O)[O-])c4s3)CC2)O1 (racemic) [BTZ043 racemate] | 88.3% and 84.3% | 84.1% | 82.4% | 86.7% | 87% | 85.3% | 91.7% | 86.9%
CC1=C(C(=O)Nc2cc3cn[nH]c3cc2F)C(c2ccc(C(F)(F)F)cc2)CC(=O)N1 (stereo not given) | 99.9% and 96.7% | 95.3% | 89.1% | 98.6% | 36.8% | 91.7% | 23.6% | 42.9%
O=S(=O)(O)CCSSCCS(=O)(=O)O [Dimesna] | 107% and 101% | 95% | 99.3% | 103% | 96.3% | 99.6% | 106% | 105%
O=S(=O)(NCCNCC=Cc1ccc(Br)cc1)c1cccc2cnccc12 | 77.6% and 78% | 75.8% | 61.2% | 69.1% | 43.2% | 50% | 38.7% | 43.2%
COC(=O)CC1CC(c2ccc(O)cc2)=NO1 (stereo not given) | 113% and 102% | 104% | 102% | 112% | 77.1% | 102% | 104% | 103%
Clc1ccc(NN=C(c2ccccc2)c2ccccn2)nc1 | 17.9% and 15.3% | 20% | 3.72% | 0.76% | 1.65% | 0.71% | 5.44% | 3.14%
NC(=O)Nc1cc(-c2cccc(F)c2)sc1C(=O)N[C@H]1CCCNC1 | 3.91% and 4.76% | 6.23% | 13.3% | 13.4% | 1.02% | 0.84% | 2.47% | 8.51%
CC(C)=C[C@H]1C[C@](C)(O)[C@@H]2[C@H]3CC[C@@H]4[C@@]5(C)CC[C@H](OC6OC[C@H](O)[C@H](O[C@@H]7O[C@H](CO[C@@H]8O[C@H](CO)[C@@H](O)[C@H](O)[C@H]8O)[C@@H](O)[C@H](O)[C@H]7O[C@@H]7OC[C@@H](O)[C@H](O)[C@H]7O)[C@H]6O[C@@H]6O[C@@H](C)[C@H](O)[C@@H](O)[C@H]6O)C(C)(C)[C@@H]5CC[C@@]4(C)C34CO[C@@]2(C4)O1 (stereo not given in full) [Jujuboside A] | 109% and 107% | 102% | 101% | 104% | 109% | 102% | 91.6% | 101%
COC(=O)c1ccc(O)c(O)c1 [Methyl protocatechuate] | 105% | 105% | 90.5% | 101% | 101% | 109% | 117% | 97.9%
Cc1ccccc1N1CCN(CCc2nnc3n2CCCC3)CC1 [Dapiprazole Hydrochloride] | 103% and 96% | 93.2% | 97.7% | 110% | 97% | 102% | 96.4% | 97.1%
OCc1cc([C@@H](O)CNCCCCCCOCCOCc2c(Cl)cccc2Cl)ccc1O [Vilanterol Trifenate] | 85% and 94.3% | 87% | 79.5% | 86.2% | 72.8% | 82.9% | 73.9% | 76.3%
N=C(NOCC(O)CN1CCCCC1)c1cccnc1 (stereo not given) | 106% and 96.6% | 106% | 104% | 99.2% | 108% | 101% | 97.6% | 104%
CC(C)(O)CNc1nc(Nc2ccnc(C(F)(F)F)c2)nc(-c2cccc(C(F)(F)F)n2)n1 [AG-221 (Enasidenib)] | 102% and 103% | 103% | 93.1% | 99.8% | 97.8% | 110% | 84.6% | 89.4%
